Measured potencies and affinities stand elsewhere. Inconclusive results are not listed. A number with no mark means an inactive call.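 Rule for the calls: active = in every test run, a fitted half-maximal concentration for signal decrease at or below twice the highest tested concentration; inconclusive = runs disagree, flat 30 to 70% decrease, or poor fit; inactive = the rest.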
assay: activation of miR-122 Renilla sensor silencing – cell-based, Huh7 psiCHECK-miR122, Renilla luciferase, cherry-picked, dose response (AID 651956); settings: Huh7 psiCHECK-miR122 Renilla luciferase reporter, 48 h; series mostly up to 35 µM; activity change, negative = signal decrease: at the top concentration;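 note: 0% = median neutral control wells and -100% = median positive control wells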

Point of comparison: `COCC(=O)NC[C@H]1N[C@H](CO)[C@H]1c1ccc(C2=CCCC2)cc1`, “activity change, negative = signal decrease” value -37.9%. Against it:
- C[C@@H]1CN([C@@H](C)CO)S(=O)(=O)c2ccc(-c3ccccc3F)cc2O[C@@H]1CN(C)Cc1cccnc1 — lower, -68.3%
- CN(C[C@H]1N[C@@H](CO)[C@@H]1c1ccc(C2=CCCC2)cc1)C(=O)c1ccccn1 — higher, 209%
- CN(Cc1ccccc1)C(=O)COC(=O)c1ccccc1Nc1ccccc1 — higher, 52.7%
- Cc1cc(C(=O)Nc2ccc3c(c2)C(=O)N(C)[C@H]2CC[C@H](CC(=O)N[C@H](C)c4ccccc4)O[C@H]2CO3)no1 — higher, 77.8%
- CC(C)NC(=O)N1C[C@@H]2[C@H](c3ccccc31)[C@@H](CO)N2C(=O)c1cccnc1 — higher, -18.4%
- CCOc1ccc(-c2nnc(SCC(=O)Nc3ccc4c(c3)c3ccccc3n4CC)n2N)cc1 — higher, 71.1%
- O=C(C1CC1)N1C[C@H]2[C@@H](c3ccccc31)[C@H](CO)N2C(=O)c1ccccc1F — higher, -25.8%
- N#CC1=C(N)Oc2c(ccc3cccnc23)C1c1ccccc1 (centres undefined) — higher, 13.3%
- O=C(Nc1nc(-c2cc3ccccc3o2)cs1)c1ccc(S(=O)(=O)N2CCCC2)cc1 — lower, -43.6%
- CCNC(=O)Nc1ccc2c(c1)C(=O)N(C)[C@H]1CC[C@@H](CC(=O)NCCOC)O[C@@H]1CO2 — higher, 128%
- O=C(Nc1ccc(F)cc1)N1C[C@H]2[C@@H](c3ccccc31)[C@H](CO)N2C(=O)c1ccncc1 — higher, -5.52%
- CCCNC(=O)Nc1ccc2c(c1)C(=O)N(C)[C@@H]1CC[C@@H](CC(=O)NCC3CCCCC3)O[C@H]1CO2 — higher, 71.2%
- C/C=C/c1ccc([C@H]2[C@H](CO)N(C(C)=O)[C@H]2CN(C)C(=O)c2ccccn2)cc1 — higher, -23.3%
- C/C=C/c1ccc([C@@H]2[C@@H](CO)N[C@@H]2CN(CC)C(=O)CN2CCOCC2)cc1 — higher, 52.7%
- CN1C(=O)c2cc(NC(=O)Cc3ccccc3)ccc2OC[C@H]2O[C@@H](CC(=O)NC3CCC3)CC[C@@H]21 — higher, 6.97%
- C[C@@H]1CN([C@@H](C)CO)S(=O)(=O)c2ccc(C#Cc3ccccc3F)cc2O[C@H]1CN(C)C(=O)c1ccc2c(c1)OCO2 — lower, -53.2%
- Cc1cc(C(=O)Nc2ccc3c(c2)C(=O)N(C)[C@@H]2CC[C@@H](CC(=O)N[C@H](C)c4ccccc4)O[C@H]2CO3)no1 — higher, 8.39%
- O=C(Nc1ccc(Cl)c(C(F)(F)F)c1)c1ccco1 — higher, 57.4%
- CC(C)NC(=O)N(C)C[C@H]1Oc2cc(C#C[C@H](C)O)ccc2S(=O)(=O)N([C@@H](C)CO)C[C@H]1C — higher, 67.8%
- CCCNC(=O)Nc1ccc2c(c1)C(=O)N(C)[C@@H]1CC[C@H](CC(=O)NCC3CCCCC3)O[C@H]1CO2 — lower, -47.3%
- COCCNC(=O)C[C@H]1CC[C@@H]2[C@@H](COc3ccc(NS(=O)(=O)c4ccc(Cl)cc4)cc3C(=O)N2C)O1 — higher, -22.1%
- Cc1ccccc1NCN1C(=O)C2C3C=CC(C3)C2C1=O (centres undefined) — higher, -8.98%
- CN1C(=O)c2cc(NC(=O)C3CC3)ccc2OC[C@@H]2O[C@H](CC(=O)NCCN3CCCC3)CC[C@H]21 — higher, 89.1%
- CCC(=O)N1[C@H](CN(C(C)C)S(C)(=O)=O)[C@@H](c2ccccc2)[C@@H]1CO — higher, -31.1%
- CN1C(=O)c2cc(NC(=O)c3cccs3)ccc2OC[C@H]2O[C@@H](CC(=O)N3CCCCC3)CC[C@H]21 — higher, -31.5%
- CCC(=O)N1[C@H](CO)[C@@H](c2ccccc2)[C@H]1CN(C(C)C)S(C)(=O)=O — higher, -18.1%
- COCC(=O)Nc1ccc2c(c1)C(=O)N(C)[C@@H]1CC[C@@H](CC(=O)NC3CCCC3)O[C@@H]1CO2 — higher, 13.2%
- COCC(=O)N1[C@H](CO)[C@H]2c3ccccc3N(C(=O)c3ccccc3F)C[C@H]21 — higher, -11%
- COc1ccc(NS(=O)(=O)c2ccc(NC(=O)C(C)(C(F)(F)F)C(F)(F)F)cc2)nn1 — higher, -17.6%
- Cc1cc(C)cc(OCC(O)CN2CCC(CN3C(=O)c4cccc5cccc(c45)C3=O)CC2)c1 (centres undefined) — higher, 1.75%
- Cc1ccc(-c2noc(CCC(=O)Nc3ccccc3C)n2)cc1 — higher, -15.5%
- OC[C@H]1[C@@H](c2ccccc2)[C@H](CNCC2CCC2)N1CC1CC1 — higher, 30.6%
- CCCNC(=O)C[C@H]1CC[C@@H]2[C@H](COc3ccc(NC(=O)c4cccs4)cc3C(=O)N2C)O1 — higher, 115%
- COc1ccc(CC(NC(C)=O)C(=O)N2CCN(C(=O)N(C(C)C)C(C)C)CC2)cc1 (centres undefined) — higher, 13.5%
- CO[C@@H]1CN(C)C(=O)c2ccc(NC(=O)c3nc4ccccc4s3)cc2OC[C@H](C)N(Cc2cccnc2)C[C@H]1C — higher, -9.21%

Point of comparison: `CCNC(=O)C[C@H]1CC[C@H]2[C@H](COc3ccc(NC(=O)Nc4cccc(OC)c4)cc3C(=O)N2C)O1`, “activity change, negative = signal decrease” value -25.6% [at 30 µM]. Against it:
- CNC(=O)C[C@@H]1CC[C@H]2[C@@H](COc3ccc(NC(=O)NC(C)C)cc3C(=O)N2C)O1 — higher, 91.3% [at 30 µM]
- COc1cccc(NC(=O)Nc2ccc3c(c2)C(=O)N(C)C[C@@H](OC)[C@@H](C)CN[C@H](C)CO3)c1 — higher, 16.7% [at 30 µM]
